Among all 69,000 compounds or so, about 8,600 (12%) showed an effect of 50% or more. Many of the other results were omitted from the sample, so strong results are more common in it than they were.

This assay concerns Plasmodium berghei. As to the kind of experiment: Screen against P. berghei liver stage (PbLuc), transformed with Luciferase, at 10uM. The format is functional, HepG2. As to conditions: tested at 10 uM.
With `CS(=O)(=O)Cc1nc(CN2CCCc3sccc3C2)cs1`, the INHIBITION was found to be 36.2%. Regarding `N#Cc1ccc(CNC2CCN(CCc3ccncc3)CC2)cc1`, the INHIBITION was found to be 51.1%. Consider `CN(C)CCN1CCCC12CCN(Cc1nccn1C)CC2`, for which the INHIBITION was determined as 70.2%. For the compound `CC(C)c1nn(C)c(N(C)C)c1CNCCC(=O)NC1CCCC1`, the INHIBITION was found to be 35.8%. As to `c1csc(-c2nc(CN3CCCCC3Cn3cncn3)cs2)c1` (stereo unspecified), the INHIBITION amounted to 42%.

`COc1ccc(CNC(C)c2cn[nH]c2C)cc1` (stereo unspecified): the INHIBITION was 11.8%. Next, `CCN1CCN(C(=O)NCc2cccc(-c3cnn(C)c3)c2)CC1`: 50.1%; `c1ccc(-c2nc3c(c(NCCn4ccnn4)n2)CCNCC3)nc1`: -3.01%; `COCCn1c(-c2cccc(OC)c2)cnc1NC(=O)NC1CCCC1`: 13.5%. As for `COc1cccc(OCCn2c(C)c(C)oc2=O)c1`, the INHIBITION was determined as 31.4%.

Take `CCOCCCNc1ncc(-c2onc(C)c2C)c(-c2ccco2)n1`: the INHIBITION came to 27.465%. Take `Cc1nc[nH]c1-c1nccn1CCN1CCCOC1=O`: the INHIBITION was found to be 39.6%. In the case of `Cc1nc(CN2CCCC(NCCOc3cccc(C#N)c3)C2)no1` (stereo unspecified), the INHIBITION amounted to 0.914%. `Cc1occc1C(=O)Nc1cnn(CCN2CCOCC2)c1`: the INHIBITION is -16.565%.

As for `CC(C)n1cnnc1CN(C)C(=O)c1cccnc1O`, the INHIBITION came out at 18.6%. Next, `Cc1ccc(CN2CC[C@@H]3[C@H]2CCC(=O)N3Cc2ccncc2)s1`: 68.4%; `CN(C)c1nc2c(c(=O)[nH]1)Cc1ccccc1OC2`: 54.4%. Turning to `Cc1cc(CN2CCN(CC(O)c3ccc4c(c3)OCO4)CC2)no1` (stereo unspecified), the INHIBITION is on record as -1.14%. On to `Cc1cnn(CC2CCCCN2C(=O)c2c(C)noc2C)c1` (stereo unspecified), for which the INHIBITION is 11.4%.

Regarding `CCCN1CCN(C(=O)Cn2nc(C(F)(F)F)c(Br)c2C2CC2)CC1`, the INHIBITION is 64.7%. The value for `CS(=O)(=O)N1CCC(CNc2cc(Cl)ccc2C#N)CC1` was -13.9%; that for `CC1CN(S(=O)(=O)c2ccc(C(=O)NCC(F)F)cc2)CCCO1` (stereo unspecified) was 49.2%; that for `O=C(NC[C@]12COC[C@H]1CN(Cc1cccnc1)C2)c1ccno1` was 29%. Turning to `Cc1ccc(C(=O)N2CCCC3(CCCC(=O)N3C)C2)cc1F` (stereo unspecified), the INHIBITION is 15.7%. Regarding `O=C(NCCNS(=O)(=O)c1cccc(Cl)c1)C1CCCO1` (stereo unspecified), the INHIBITION is given as 38.9%. The value for `C[C@H]1C[C@H]2CN(S(=O)(=O)c3ccc(F)cc3)CC[C@@H]2O1` was -1.12%; that for `CCN(Cc1ccc(F)c(F)c1)Cc1nc2c(cnn2C)c(=O)[nH]1` was -57.4%; that for `NC(=O)c1cc(C2CCCN(Cc3ccc4c(c3)OCCO4)C2)n[nH]1` (stereo unspecified) was 11.8%. On to `CN(Cc1ccoc1)C(=O)Cn1ncc(N(C)C)cc1=O`, for which the INHIBITION came to 50.5%. Next, `Cc1cccc(=O)n1CCCNc1nc(N(C)C)nc2c1CCNCC2`: 7.93%; `CNC(=O)C1Cn2ccnc2C2(CCN(C(=O)CC3CCCC3)CC2)O1` (stereo unspecified): -10.3%. Consider `COCC1CC2(CCN(c3cccc(C)n3)CC2)CN1c1ncccn1` (stereo unspecified), for which the INHIBITION is reported as 46.6%. Consider `CNC(=O)NCC(CO)Cc1ccccc1OC(F)(F)F` (stereo unspecified), for which the INHIBITION came to 16%. On to `CC(O)CNC(=O)NCc1ccc(N2CCNC(=O)C2)cc1` (stereo unspecified), for which the INHIBITION was 39.5%. For `Cc1cc(C)n(CC2CCCN2C(=O)CCNc2ncccn2)n1` (stereo unspecified), the INHIBITION was -9.4%. In the case of `COc1cc2c(nn1)CCN(Cc1ncc(C(C)(C)C)o1)C2`, the INHIBITION was 18.9%. Take `Cc1ccc(S(=O)(=O)N2C[C@@H]3C[C@@H](NC(=O)C(C)(C)C)[C@@H]3C2)cc1`: the INHIBITION is listed as 44.9%.

`CCc1nc(CN2CCCC(NCc3nnc(C4CC4)n3C)C2)no1` (stereo unspecified): the INHIBITION is 1.75%.

Consider `CCCN1CCN(C(=O)Nc2ccccc2Cl)[C@H]2CS(=O)(=O)C[C@H]21`, for which the INHIBITION is listed as -32.9%. As for `O=C1CCCN1CCCN1CCCCC1Cn1cncn1` (stereo unspecified), the INHIBITION turned out to be 50.4%. In the case of `CCN1CCN(Cc2nc(Cc3ccccc3)n[nH]2)CC1`, the INHIBITION is -7.17%. As to `CCc1noc(C(C)N(C)CC(=O)Nc2cccc(C)n2)n1` (stereo unspecified), the INHIBITION is on record as -29.2%. Next, `O=C1CC2(CCN(Cc3ccco3)C2)CN1c1ccc2c(c1)OCO2` (stereo unspecified): 78.8%; `COc1ccc(CNc2ncnc3c2NC(=O)CN3)cc1`: 45.8%; `Cn1cnc2cc(C(=O)NS(=O)(=O)c3ccccc3Cl)ccc21`: -32.1%.

Consider `O=C1CC(c2ccsc2)c2cnn(C3CCCC3)c2N1` (stereo unspecified), for which the INHIBITION amounted to 6.09%. As for `CN(CCN1CCCCCC1)c1nccc(N2CCC(O)C2)n1` (stereo unspecified), the INHIBITION came to 27.6%.

Turning to `Cc1nc(CN2C(=O)COC3(CCN(Cc4ccco4)CC3)C2C)cs1` (stereo unspecified), the INHIBITION stood at -4.86%. Take `CCCn1cc(S(=O)(=O)N(C)Cc2nonc2C)c(C)n1`: the INHIBITION is on record as 3.48%. Next, `CCn1cc(CN2CCN(CC(O)c3ccc(C)cc3C)CC2)cn1` (stereo unspecified): 5.11%. With `O=C([C@H]1C[C@H]2OCC[C@H]2N(Cc2ccccc2F)C1)N1CCCCO1`, the INHIBITION is 59%.

In the case of `OCCNc1cc(-c2nccnc2N2CCCC2)c2cc[nH]c2n1`, the INHIBITION was found to be 37.7%. Consider `COc1cc(Cl)cc(C(=O)N2CCC3(CC2)CNC(=O)C3)c1`, for which the INHIBITION was 13.7%. `CCNc1ncc(C(=O)N2CCOC(CCCc3ccccc3)C2)cn1` (stereo unspecified): the INHIBITION is given as 42.1%. Regarding `CC(Cn1cccn1)NCc1csc(COc2ccc(F)cc2)n1` (stereo unspecified), the INHIBITION is given as 33.7%. Take `O=S1(=O)[C@@H](c2ccccc2)[C@H](CO)CN1C1CC1`: the INHIBITION came to -1.99%. As to `CCC[C@@H]1CN(Cc2cc(OC)c3c(c2)OCO3)C[C@H]1C(=O)O`, the INHIBITION was determined as 39.4%.

With `CN1[C@@H](c2ccccc2)[C@@H](C(=O)NCc2ccncc2)C[C@@]1(C)C(=O)O`, the INHIBITION turned out to be 39.6%. Turning to `CC(NC(=O)Nc1nccs1)c1ccncc1` (stereo unspecified), the INHIBITION is reported as 5.91%.

For the compound `CC(C)Cc1nc(CN(C)c2cc(C(C)C)nc3ccnn23)no1`, the INHIBITION was found to be -30.6%.

For the compound `O=C(NC[C@H]1OC[C@@H](NCc2ccccc2F)[C@@H]1O)Nc1ccccc1`, the INHIBITION was found to be -13.4%. Regarding `CC(=O)c1cccc(OCCCC(=O)N(C)Cc2cnn(C)c2)c1`, the INHIBITION was 82.2%. On to `OCCNc1nccc(-c2c[nH]nc2-c2cccnc2)n1`, for which the INHIBITION came to 15.9%. Next, `CN(Cc1ccco1)[C@@H]1CN(CC2CCOCC2)C[C@@H]2CCCO[C@@H]21`: 38.1%. With `O=C(c1ccc2ncsc2c1)N1CCC(C(=O)O)(n2cccn2)CC1`, the INHIBITION is -0.529%. As for `CC1(C)CN(c2cc(C3CC3)ncn2)C[C@]1(C)O`, the INHIBITION was -1.04%. On to `COCCNC(=O)c1ccc2c(=O)n3c(nc2c1)CCCCCC3`, for which the INHIBITION turned out to be 55.4%. With `CCn1cc(N)c(-c2nnc3n2CCCC3)n1`, the INHIBITION was found to be 21.9%. With `O=C1CCC(C(=O)NCc2nn(-c3ccccc3)c3c2CCC3)CN1` (stereo unspecified), the INHIBITION stood at 41.9%. `CCC1CN(C)c2ccccc2CN1C(=O)CCn1cncn1` (stereo unspecified): the INHIBITION was found to be 44%. Next, `Cc1c(C(=O)NC(C)CC(=O)c2cccs2)cnn1C` (stereo unspecified): 40.6%; `CCCN1CCN(C(=O)c2cc[nH]n2)[C@H]2CS(=O)(=O)C[C@H]21`: 53.9%. Next, `CCCc1nc2c(c(C)c(C)n2Cc2ccncc2)c(N)c1CC`: 77.9%. The value for `COc1ccc(CNC(C)Cn2cccn2)cc1F` (stereo unspecified) was 59.4%; that for `CC(CCn1cccn1)Nc1ccc(-c2nccn2C)nn1` (stereo unspecified) was 48.5%.

Take `Cc1ccc(N2CCC3(CCCN(C(=O)c4cccnc4)C3)C2)nn1` (stereo unspecified): the INHIBITION was 53.5%.

These data come from ChEMBL document CHEMBL4513216, “Probing the Open Global Health Chemical Diversity Library for Multistage-Active Starting Points for Next-Generation Antimalarials” (ACS Infect Dis, 2020).
